A short description of assay [1]: growth inhibition, single agents and combos, LFS_MB_1R, cell-based, cisplatin or BGB combos, synergistic combos for chromothripsis tumors (AID 1671452).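 Further: cells exposed for 96 hours before readout.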 As to conditions: LFS_MB_1R medulloblastoma cells, stronger effect = higher value.
Assay [2] in a line: growth inhibition, single agents and combos, CRL2098, cell-based, BGB or cisplatin IC20 combos, synergistic combos for chromothripsis tumors (AID 1671454).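 Further: cells exposed for 96 h before readout; 0% = vehicle DMSO and 100% = killing by high DMSO.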 Conditions: CRL2098 osteosarcoma cells, drug combinations, stronger effect = higher value.
The nature of assay [3]: growth inhibition, single agents and combos, HD-MB03, cell-based, BGB or cisplatin IC20 combos, synergistic combos for chromothripsis tumors (AID 1671455; in the data active means inhibition above about 83%;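 further: 0% = vehicle DMSO and 100% = high DMSO as cytotoxic control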). Conditions: HD-MB03 medulloblastoma cells, stronger effect = higher value.
A short description of assay [4]: growth inhibition, single agents and combos, UWB1.289, cell-based, BGB or cisplatin combos, synergistic combos for chromothripsis tumors (AID 1671456).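 Further: cells exposed to compound for four days; 0% = vehicle DMSO and 100% = killing by high DMSO.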 Conditions: UWB1.289 ovarian carcinoma cells, stronger effect = higher value.
Assay [5] is described as follows: growth inhibition, single agents and combos, LFS_MB_2R, cell-based, cisplatin combos, synergistic combos for chromothripsis tumors (AID 1671457).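 Further: cells exposed to compound for four days before readout.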 Conditions: LFS_MB_2R medulloblastoma cells, stronger effect = higher value.
Assay [6] is described as follows: UWB1.289_BRCA1 ovarian cancer growth, cell-based, BGB or cisplatin combinations (AID 1671459). As to conditions: UWB1.289 BRCA1 ovarian carcinoma, drug combinations, stronger effect = higher value.
Assay [7] can be described thus: drug combination toxicity in non-malignant astrocytes – cell-based, BGB or cisplatin IC20 combos, cytotoxicity control for chromothriptic childhood tumor combination screen (AID 1671460).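 Further: cells exposed to compounds for 96 hours before viability readout; 0% = vehicle and 100% = killing control.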 As to conditions: Human astrocytes, viability inhibition, drug combinations, at 0.5 µM, stronger effect = higher value.
A short description of assay [8]: CRL1545 cell growth, single agent and combined, cisplatin and BGB IC20 combos (AID 1671464).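 Further: cells exposed to compound for 96 hours before readout; 0% = vehicle DMSO and 100% = high DMSO killing control.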 As to conditions: CRL1545 osteosarcoma cells, stronger effect = higher value.
Assay [9] is described as follows: chitosan synthesis blockers in C. neoformans – flow cytometry, Cibacron Brilliant Red staining (AID 1347148; call rule not given here;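 further: compound exposure lasted three days at 37 degrees C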). Conditions: Cryptococcus neoformans chitosan, stronger effect = lower value; at 10 µM unless noted.
A short description of assay [10]: galactose survival enhancers in mitochondrial complex I cybrids – cell-based, galactose medium, ATP luminescence, primary screen (AID 1645843;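 active means z-score of at least 1.8 in each of two replicates, scored against plate mean and spread of sample wells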;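 further: positive z means more ATP and so rescue of galactose-driven cybrid death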). Conditions: complex I mutant cybrid cells, 72 h, stronger effect = higher value.
The nature of assay [11]: liver-stage malaria parasite load reduction – cell-based, known kinase inhibitor set, luminescence, hepatoma host viability (AID 624392; call rule not given here;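 further: infected cells incubated roughly two days before readout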). As to conditions: Plasmodium liver stage in hepatoma cells, luciferase luminescence, concentration not given here; liver cell % of control: measured here: host liver cell viability; parasite % of control: stronger effect = lower value.
Assay [12] can be described thus: compounds altering viability of human ES cells (AID 493140; call rule not given here;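 further: cells exposed to compounds for four days before counting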). Conditions: human embryonic stem cell survival screen; stronger effect = higher value.
Assay [13] can be described thus: P. berghei load reduction in hepatocytes – cell-based, HepG2, luciferase luminescence, HepG2 viability, primary screen (AID 624349; in the data active means parasite load remaining mostly below about 12%, no sharp cut-off; inactive means mostly above about 10%;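 further: 100% = mean of DMSO negative control wells on the same plate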). Conditions: P. berghei liver stage in HepG2, luciferase luminescence, concentration not given here; parasite load remaining: stronger effect = lower value; viability: measured here: HepG2 viability without parasites.
Assay [14] addresses NAD(+) hydrolase SARM1 (Homo sapiens) (UniProt Q6SZW1). Kind of assay: blocking NAD cleavage by SARM1 SAM-TIR – cell lysate, NAD-Glo luminescence (AID 1508614;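 active means compound whose remaining NAD level is above about 45 nM, limit read from the data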). Conditions: SAM-TIR HEK293T lysate NADase, at 1 µM, stronger effect = higher value.
Assay [15] concerns the target Mitogen-activated protein kinase 7 (Homo sapiens) (UniProt Q13164). Briefly: Gal4-ERK5 driven luciferase induction – cell-based, HTS, primary screen (AID 1508626;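 active means luciferase signal above three times the same-plate solvent-only control wells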;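 further: luciferase driven by Gal4-ERK5 fusion binding five Gal4 sites before minimal TATA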). Conditions: HeLa Gal4-ERK5 transactivation, 18 h, at 5 µM, stronger effect = higher value.
[16] abbreviates: measured here: combination with BGB IC40, at 0.05 µM.
[17] abbreviates: measured here: combination with cisplatin, at 0.5 µM.
[18] abbreviates: measured here: combination with cisplatin, at 5 µM.
Setting [19] is: measured here: combination with BGB at IC20, at 0.5 µM.
Where [20] appears, read: measured here: combination with cisplatin at IC20, at 0.5 µM.
The mark [21] stands for this setting: measured here: combo with BGB at IC20, at 0.5 µM.
Setting [22] is: measured here: combo with cisplatin at IC20, at 0.5 µM.
Where [23] appears, read: measured here: inhibition with BGB combination, at 0.05 µM.
[24] abbreviates: measured here: inhibition with cisplatin combination, at 0.05 µM.
Setting [25] is: BGB combination, concentration series, at 5 µM.
Where [26] appears, read: cisplatin combination, concentration series, at 5 µM.
Setting [27] is: measured here: combo with BGB IC20.
[28] abbreviates: measured here: combo with cisplatin IC20.
Setting [29] is: measured here: with BGB IC20 combination, at 0.5 µM.
[30] abbreviates: measured here: with cisplatin IC20 combination, at 0.5 µM.

Where “and” joins values, the source holds several entries; their conditions need not be identical. Equal entries are not always repeated. Calls of active or inactive are those of the source. Unless noted, no stated cut-off is given here; in the data, active means inhibition above about 80%; inactive means the rest.

Experimental findings from PubChem BioAssay are described below.

Sequence of Mitogen-activated protein kinase 7 (Homo sapiens) (Q13164 whole entry, looked up, the tested form may be a part): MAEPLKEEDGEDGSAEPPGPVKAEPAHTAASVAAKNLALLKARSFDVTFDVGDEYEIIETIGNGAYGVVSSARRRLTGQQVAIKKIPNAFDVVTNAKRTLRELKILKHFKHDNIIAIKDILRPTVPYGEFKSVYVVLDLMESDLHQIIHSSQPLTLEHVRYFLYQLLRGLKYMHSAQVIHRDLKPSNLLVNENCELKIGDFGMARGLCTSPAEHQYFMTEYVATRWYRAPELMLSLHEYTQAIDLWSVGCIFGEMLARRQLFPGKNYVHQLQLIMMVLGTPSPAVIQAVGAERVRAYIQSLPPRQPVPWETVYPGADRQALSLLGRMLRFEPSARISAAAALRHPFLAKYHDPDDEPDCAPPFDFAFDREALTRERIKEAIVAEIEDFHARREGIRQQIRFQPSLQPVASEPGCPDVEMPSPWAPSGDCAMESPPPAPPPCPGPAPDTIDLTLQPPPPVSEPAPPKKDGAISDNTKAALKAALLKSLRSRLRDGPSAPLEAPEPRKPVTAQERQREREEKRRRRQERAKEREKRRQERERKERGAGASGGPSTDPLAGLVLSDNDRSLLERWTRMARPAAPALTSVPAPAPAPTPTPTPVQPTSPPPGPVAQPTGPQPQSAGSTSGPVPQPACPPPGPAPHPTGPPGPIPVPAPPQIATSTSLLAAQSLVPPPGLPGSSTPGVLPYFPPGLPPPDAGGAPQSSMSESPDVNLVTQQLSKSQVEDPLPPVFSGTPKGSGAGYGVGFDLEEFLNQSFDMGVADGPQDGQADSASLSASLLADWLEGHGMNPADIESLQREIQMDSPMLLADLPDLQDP
Sequence of NAD(+) hydrolase SARM1 (Homo sapiens) (Q6SZW1 whole entry, looked up, the tested form may be a part): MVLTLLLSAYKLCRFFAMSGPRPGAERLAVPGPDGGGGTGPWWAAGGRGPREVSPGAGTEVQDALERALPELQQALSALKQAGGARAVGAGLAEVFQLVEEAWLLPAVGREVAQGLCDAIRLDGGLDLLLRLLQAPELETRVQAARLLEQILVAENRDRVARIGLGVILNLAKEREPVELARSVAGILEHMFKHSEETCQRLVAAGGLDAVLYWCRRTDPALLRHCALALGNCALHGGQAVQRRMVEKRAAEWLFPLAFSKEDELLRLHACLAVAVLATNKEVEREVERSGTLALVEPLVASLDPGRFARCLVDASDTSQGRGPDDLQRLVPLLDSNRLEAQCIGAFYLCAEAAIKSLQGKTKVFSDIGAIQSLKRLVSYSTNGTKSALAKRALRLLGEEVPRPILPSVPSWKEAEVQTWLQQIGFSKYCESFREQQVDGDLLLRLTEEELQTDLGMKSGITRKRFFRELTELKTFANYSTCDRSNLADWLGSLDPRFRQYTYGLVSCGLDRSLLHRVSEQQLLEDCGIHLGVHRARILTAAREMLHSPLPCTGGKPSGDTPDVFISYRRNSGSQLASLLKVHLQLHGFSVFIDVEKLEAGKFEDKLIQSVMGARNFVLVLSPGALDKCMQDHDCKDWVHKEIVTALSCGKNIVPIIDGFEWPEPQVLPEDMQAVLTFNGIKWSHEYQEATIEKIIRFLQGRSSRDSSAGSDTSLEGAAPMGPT

A word on the inhibition: it is the relative decrease from the control value, in per cent. `O=C(/C=C/c1cccc(S(=O)(=O)Nc2ccccc2)c1)NO`: the inhibition in assay [1] (at 0.5 µM) is 31.6% (inactive); in assay [1] (setting [16]) it was -40%; in assay [1] (setting [17]) it was 39.8%; in assay [1] (setting [18]), 99.9%; in assay [2] (at 0.5 µM), -17% (inactive); in assay [2] (setting [19]) it was -63.8%. Besides, the inhibition in [2] (setting [20]) was 6.33%; in assay [3] (at 0.5 µM), 86.6% (active); in [3] (setting [21]), 88.4%; in [3] (setting [22]), 99%; in [4] (at 0.5 µM), 41% (inactive); in assay [4] (setting [23]) it was -3.28%. The inhibition is 9.18% in [4] (setting [24]); 37.4% (inactive) in assay [5] (at 0.5 µM); 58.7% in assay [5] (setting [17]); 105% in [5] (setting [18]); 99.6% in [6] (setting [25]); 41.8% (inactive) in assay [6] (at 0.5 µM). Moreover, the inhibition in [6] (setting [26]) was 120%; in [7], 31.9% (inactive); in assay [7] (setting [27]), 38.1%; in assay [7] (setting [28]), 9.25%; in assay [8] (at 0.5 µM), 90.5% (active); in [8] (setting [29]), 88.7%. For the same molecule, the inhibition in [8] (setting [30]) is 91.2%; in assay [8] (single agent, at 0.05 µM), -2.13%; in assay [8] (single agent, at 5 µM), 85.5%.

For the molecule `CCCNC(=O)[C@H]1O[C@@H]1C(=O)N[C@H](C(=O)N1CCC[C@H]1C(=O)OC)C(C)CC` (stereo partly drawn), the fold fluorescence in [9] was 3.89 [at 125.8 µM] (inactive).

With `Clc1ccc2c(N3CCN(CCCN4CCN(c5ccnc6cc(Cl)ccc56)CC4)CC3)ccnc2c1`, the z-score in assay [10] is -0.6 (inactive).

`c1cc(OCCN2CCCCC2)cc(-c2n[nH]c3ccc(-c4ncn[nH]4)cc23)c1`: in [11], the liver cell % of control is 77.7% and 82.4% and 94%; the parasite % of control was 63.2% (inactive) and 149% (inactive) and 87% (inactive).

One may read the viability as a read-out of living cells in per cent, often relative to untreated cells. As to `CO[C@H]1/C=C/O[C@@]2(C)Oc3c(C)c(O)c4c(O)c(c(/C=N/N5CCN(C)CC5)c(O)c4c3C2=O)NC(=O)/C(C)=C\C=C\[C@H](C)[C@H](O)[C@@H](C)[C@@H](O)[C@@H](C)[C@H](OC(C)=O)[C@@H]1C`, in assay [12], the survival is 9.5 (inactive). Further, in assay [13], the parasite load remaining is 95.1% (inactive) and 71.6% (inactive) and 41.3% (inactive); the viability is 99.1% and 71.9% and 96.5%. Besides, in assay [14], the remaining NAD is 10 nM (inactive). In addition, the luciferase signal in [15] is 44 AU (inactive). The z-score in [10] is 1.12 (inactive).

With `Cc1nc(N)ncc1-c1nc(N2CCOCC2)c2sc(C(C)(C)O)cc2n1`, in [11], the liver cell % of control is 78.4% and 78.6% and 93.7%; the parasite % of control was 406% (inactive) and 544% (inactive) and 660% (inactive).

Turning to `O=C(CCCCCCNC(=O)c1cnc(N(c2ccccc2)c2ccccc2)nc1)NO`, the inhibition in assay [1] (at 0.5 µM) is -2.12% (inactive) and -15.9% (inactive); in assay [1] (setting [16]) it was -29.1% and -24.9%; in [1] (setting [17]) it was 6.1% and -31.8%; in [1] (setting [18]), 84.8% and 59.4%; in assay [2] (at 0.5 µM), -71.5% (inactive) and -77.4% (inactive); in assay [2] (setting [19]), -57.1% and -110%. Also, the inhibition in assay [2] (setting [20]) was -110% and -74.1%; in assay [3] (at 0.5 µM), 1.23% (inactive) and -11.6% (inactive); in assay [3] (setting [21]), -8.85% and -13.2%; in assay [3] (setting [22]) it was 14.2% and -7.98%; in [4] (at 0.5 µM), 1.59% (inactive) and 9.83% (inactive); in assay [4] (setting [23]), -25.2% and -41.7%. Also, the inhibition in [4] (setting [24]) was -17.6% and -12.7%; in assay [5] (at 0.5 µM) it was -17.5% (inactive) and -17% (inactive); in [5] (setting [17]) it was -3.75% and -9.43%; in assay [5] (setting [18]) it was 74.7% and 60.9%; in assay [6] (setting [25]), 47.7% and 28.3%; in [6] (at 0.5 µM), 1.98% (inactive) and -9.53% (inactive). For the same molecule, the inhibition was 66.1% and 58.6% in [6] (setting [26]); -18.3% (inactive) and 0.04% (inactive) in assay [7]; -21.3% and 12.4% in assay [7] (setting [27]); -18.3% and -8.91% in assay [7] (setting [28]); -14% (inactive) and -9.25% (inactive) in assay [8] (at 0.5 µM); -11% and -28.2% in [8] (setting [29]). Besides, the inhibition in assay [8] (setting [30]) is -17.4% and -1.39%; in assay [8] (single agent, at 0.05 µM), -31.8% and -21.9%; in assay [8] (single agent, at 5 µM), 89.1% and 74.4%.

`Cn1c(=O)n(-c2ccc(C(C)(C)C#N)cc2)c2c3cc(-c4cnc5ccccc5c4)ccc3ncc21`: in [11], the liver cell % of control was 79.1% and 72.9%; the parasite % of control was 288% (inactive) and 494% (inactive) and 6.49% (inactive).
